# Data reported in the supplement of paper PMC3334620.
# Over roughly 33,000 sequences, “E-score (-0.5 to 0.5)” has its median near -0.01; the highest 2% begin near 0.26. This is one part of a sample in which the highest values are shown more often than they occur.
# Biological target: Ste12 (UniProt P13574)
# Assay: PBM E-score (8-mer binding enrichment) (E-score (-0.5 to 0.5)); higher = stronger / more preferred TF binding
# Conditions: protein concentration: 200 nM; construct: GST-DNA-binding domain
# Method: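 Universal 'all 10-mer' protein binding microarrays (Agilent AMADID 015681) probed with GST-tagged S. cerevisiae TFs (full-length or DBD) made by in vitro transcription/translation (PURExpress), about 100-200 nM. Bound TF was detected with fluorescent anti-GST. Each ungapped 8-mer (which stands for itself and its reverse complement) is scored by the PBM enrichment score (E-score), a modified Wilcoxon-Mann-Whitney statistic from -0.5 to +0.5, computed with the Universal PBM Analysis Suite. Scale: above 0.35 generally sequence-specific binding.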
# Sequence of UniProt P13574 (P13574 whole entry): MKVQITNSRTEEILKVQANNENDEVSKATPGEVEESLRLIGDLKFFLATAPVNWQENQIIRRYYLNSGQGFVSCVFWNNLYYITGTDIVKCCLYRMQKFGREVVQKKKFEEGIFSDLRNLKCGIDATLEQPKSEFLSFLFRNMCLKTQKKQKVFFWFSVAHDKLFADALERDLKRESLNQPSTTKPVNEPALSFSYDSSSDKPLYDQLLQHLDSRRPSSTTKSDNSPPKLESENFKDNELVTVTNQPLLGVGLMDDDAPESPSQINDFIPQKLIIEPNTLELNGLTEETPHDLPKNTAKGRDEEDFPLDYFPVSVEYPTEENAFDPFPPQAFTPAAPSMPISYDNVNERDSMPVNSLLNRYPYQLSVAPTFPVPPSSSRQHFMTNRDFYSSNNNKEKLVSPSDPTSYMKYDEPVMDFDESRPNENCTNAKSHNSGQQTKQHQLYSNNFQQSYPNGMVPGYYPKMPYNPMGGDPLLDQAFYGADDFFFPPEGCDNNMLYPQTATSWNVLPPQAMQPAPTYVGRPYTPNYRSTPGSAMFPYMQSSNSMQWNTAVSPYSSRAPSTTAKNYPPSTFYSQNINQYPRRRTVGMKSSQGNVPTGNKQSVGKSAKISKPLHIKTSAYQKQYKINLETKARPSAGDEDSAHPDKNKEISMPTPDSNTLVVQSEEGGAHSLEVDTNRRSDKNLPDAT
row,Sequence,PBM E-score
1,GAGTTTCA,0.407
2,CCTATTCC,0.0843
3,CCAAAACG,0.254
4,TTCACCAA,0.0895
5,CTTCCCTC,-0.0689
6,GAGGTTAA,0.0122
7,AGCTGAAG,-0.127
8,TTATCGAA,0.196
9,TCGTCTCA,0.134
10,GCGGCAGA,-0.128
11,CCGTTTGA,0.056
12,ACCCCACG,-0.159
13,ATTTTACC,0.277
14,CACTTCAG,-0.198
15,GGGGCGGA,0.404
16,AAGTTGAC,0.0703
17,AGTGACAG,-0.057
18,CCTTTTTA,0.051
19,CAAACGCA,-0.133
20,ACAAACCT,-0.111
21,AAGTACGT,-0.0519
22,CCCGTTTC,0.274
23,CCGCCTCC,-0.123
24,GACTTAGA,-0.272
25,GAGTTTCC,-0.00944

row,Sequence,PBM E-score
1,GGTTAGCA,-0.0625
2,CCAAAAAA,0.251
3,CGTTTCAA,0.46
4,GCCCTGGA,-0.235
5,GCCTATCC,-0.214
6,ACGTTTAA,0.0563
7,TAGGCCTA,-0.15
8,GGGTTTTA,0.217
9,ACTGCGAT,-0.072
10,GAGCCAGA,-0.0414
11,GTGTATTA,0.25
12,AATACGCA,0.0688
13,ATGAAACG,0.484
14,ATAAATGA,0.189
15,ATACGTGG,-0.0972
16,ATTTAAAG,0.275
17,GCACATCA,-0.00042
18,CTAGTACA,0.0611
19,CCTCCCAA,-0.136
20,AAAAAAAA,0.367
21,ATTCAAAC,0.279
22,GCTTAAAA,0.31
23,CGATTAAA,0.073
24,AGAAAAAC,0.146
25,CAAACGAC,0.128

row,Sequence,PBM E-score
1,TATTGGAA,-0.00217
2,ATATTTTA,0.235
3,ACAAATTG,0.177
4,ATATTAAA,0.29
5,GCGGTTTA,0.13
6,CAACACTA,0.0388
7,ATACATAC,0.134
8,CAAACTTA,0.276
9,CGGTGAAA,0.245
10,GCGCTTCC,-0.0472
11,GATTGAAA,0.243
12,AATCGAGG,0.108
13,AAACATGC,0.231
14,CCTAATGA,0.13
15,ACTACTTC,-0.0884
16,CAGTAAGG,-0.0592
17,CTGTTTGC,-0.0149
18,GAATAAGC,-0.0403
19,ACATCTTC,0.261
20,ATATTATA,0.18
21,GCGGGAAA,0.121
22,CTAGATCA,-0.22
23,GGCCCCAC,-0.181
24,AGAGCCCC,-0.201
25,GTCTAAAA,0.135

row,Sequence,PBM E-score
1,CATGGGAA,-0.0149
2,AAACCCAT,0.131
3,AGGGGCGC,0.0204
4,TCATTAAA,0.324
5,CTGTTTGA,0.308
6,CGATAGTC,-0.186
7,ATTGAGAC,0.122
8,AATAATAG,0.0434
9,TGAAACAA,0.493
10,AATGAAAG,0.0381
11,AAAACAAT,0.225
12,ACAAAATA,0.0836
13,TCGTAAAA,0.279
14,ATTTTCCC,0.173
15,GCTAACCC,-0.192
16,AAAACGCC,0.099
17,AGCGCTAT,0.0744
18,ATTGTTAC,0.297
19,CGAGTCAC,-0.0334
20,AACAGAGT,0.173
21,ACTGAAAG,0.175
22,CTTGTTTC,0.375
23,GATAAACC,0.0557
24,AGGGCGGG,0.296
25,ACAAAATG,0.0682

row,Sequence,PBM E-score
1,GTGTAAGA,0.058
2,TGAAAAAA,0.293
3,ACGCCTAA,0.0463
4,CACCTAAC,0.0515
5,AAATTTGA,0.123
6,GCCTGCGC,-0.119
7,AAAAAAGG,0.244
8,GAGCTCCC,-0.0992
9,AGTTTCGC,0.184
10,AATAATAC,0.198
11,AATTTTTA,0.283
12,AATAGCAA,0.00204
13,AGGCGGGC,0.0738
14,AAACACCT,0.104
15,ATTTTTAG,0.175
16,AACATTTA,0.29
17,CCAAACCC,0.194
18,AAGCAGCC,-0.078
19,TTATGAAA,0.431
20,AATTTATG,0.205
21,TGTGGAAA,0.286
22,GCGTGAAC,-0.0471
23,GGGGTGGA,0.00832
24,GCCCCTCC,0.445
25,CGACGCAG,-0.237

row,Sequence,PBM E-score
1,AATGGAGC,-0.0645
2,AACACTCG,0.0544
3,CGTATGAA,0.213
4,CAGTTAAA,-0.00288
5,CGCTAACC,-0.0284
6,ATGGAAAC,0.263
7,AAAGAATC,0.136
8,AGACCGTA,-0.0932
9,CACGTTTC,0.285
10,CCAATCCG,0.281
11,AACCGCCC,0.00313
12,AATTGAAT,0.131
13,GTAGAAAC,0.0517
14,CGAGGCCG,-0.158
15,GCGGGGTA,0.143
16,CTTGAGTA,-0.208
17,ATGTTCAC,0.0173
18,CAACGAAA,0.13
19,AAACTAGT,0.123
20,ATAATATG,0.248
21,AGATTAGA,0.00999
22,ACAATTAC,0.087
23,ATTAATCC,0.0655
24,AACGCTTA,-0.0484
25,AAATATTA,0.352

row,Sequence,PBM E-score
1,TTACCGAA,0.276
2,TAAAAGAA,0.0708
3,CGGAAGAA,0.0583
4,GCGTGACA,0.126
5,GTGATCGA,0.161
6,CATTAATA,0.251
7,ATCAAAAG,0.0655
8,AATCGCCG,-0.0024
9,CCAATCCC,0.104
10,GTTCAAAA,0.107
11,AAAATTAG,0.31
12,CTCCCCTC,0.28
13,CATTTAAA,0.277
14,AAAAGAAG,0.072
15,ATTTTAAC,0.19
16,CGCTCGAA,-0.0852
17,CAAAAAAA,0.352
18,CCATTTTA,0.267
19,CGCTCAAC,-0.108
20,TAAAAATA,0.318
21,ATTTGTTA,0.274
22,GCTTCCAC,-0.11
